# Compound activity from PubChem BioAssay.
# hgDAF12 agonist = H. glycines DAF-12 receptor agonists, primary screen, cell-based, luminescence, HEK293, GAL4 fusion, UAS-luciferase | Nuclear hormone receptor DAF-12 (Heterodera glycines), GAL4 fusion | HEK293 GAL4-hgDAF12 UAS-luciferase reporter, agonist luminescence; normalized to butyrate control | activation, % at 6.8 µM | 1.8% of 370,000 active | AID 687014, 2013;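 active means activation above a cutoff set at the mean of all screened compounds plus 3 SD, cut at about 10% in these data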;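 further: 0% = DMSO wells and 100% = sodium butyrate wells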
# DAX1 inh-1 = DAX1 (NR0B1) inhibitors on StAR promoter, primary screen, cell-based, luminescence, SF-1 (NR5A1), full-length DAX-1 | HEK293T StAR-luciferase reporter, SF-1/DAX-1 repression relief | inhibition, % at 6.8 µM | 1.1% of 370,000 active;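 active means inhibition above the mean over all tested compounds plus 3 SD, cut at about 3.6% in these data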;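 further: 0% = DAX-1 cells with DMSO and 100% = cells lacking DAX-1 with DMSO; higher inhibition means more luminescence from relief of DAX-1 repression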
# hcDAF-12 act = H. contortus DAF-12 nuclear receptor activators, primary screen, cell-based, luminescence, HEK293, lit1-tk-luc reporter. HEK293 hcDAF-12 lit1-tk-luc reporter; 0% DMSO, 100% Δ7-dafachronic acid. activation, % at 6.8 µM. 1.4% of 370,000 active;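 active means activation above the mean of all tested compounds plus 3 SD, cut at about 5.5% in these data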;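 further: 100% = response to 3 µM Δ7-dafachronic acid high control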
# ssDAF-12 act = S. stercoralis DAF-12 nuclear receptor activators, primary screen, cell-based, luminescence, HEK293, GRIP1 co-expression, lit1-tk-luc. activation, % at 6.8 µM. 1% of 370,000 active. Nuclear hormone receptor DAF-12 (Strongyloides stercoralis). HEK293 ssDAF-12/GRIP1 lit1-tk-luc reporter; % of 3 µM dafachronic acid response;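 active means activation above the mean over all tested compounds plus 3 SD, cut at about 0.9% in these data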;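 further: 0% = DMSO-only wells and 100% = 3 µM delta7-dafachronic acid wells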
# DAX1 inh-2 = DAX1 (NR0B1) inhibitors, primary screen, cell-based, HEK293, Gal4-DAX1, luciferase luminescence | Nuclear receptor subfamily 0 group B member 1 (Homo sapiens), P51843 | HEK293 Gal4-DAX1 luciferase reporter | inhibition, % at 6.75 µM | 0.99% of 340,000 active;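 active means inhibition above the mean over all tested compounds plus 3 SD, cut at about 4.2% in these data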;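 further: 0% = DAX1-transfected cells with DMSO and 100% = empty-vector control cells with DMSO; inhibition shows as a rise in luminescence from relieved DAX1 repression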
# Target sequence (P51843 207-470 limits assumed): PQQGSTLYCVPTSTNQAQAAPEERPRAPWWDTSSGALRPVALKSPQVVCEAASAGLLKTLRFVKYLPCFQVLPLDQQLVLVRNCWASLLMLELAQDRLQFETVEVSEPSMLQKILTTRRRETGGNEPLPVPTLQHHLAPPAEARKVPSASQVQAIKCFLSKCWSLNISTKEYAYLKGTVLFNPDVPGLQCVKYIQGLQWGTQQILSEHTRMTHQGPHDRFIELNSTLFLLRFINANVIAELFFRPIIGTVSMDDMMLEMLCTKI
# An asterisk follows results filed as active; x = no result shown. This is a sample that favours compounds with a hit; in the whole collection about 4.1% have one here.
SMILES,hgDAF12 agonist,DAX1 inh-1,hcDAF-12 act,ssDAF-12 act,DAX1 inh-2
N/C(=N\OC(=O)COc1ccccc1)c1ccncc1,4.4,0.0,-1.2,-0.7,5.3*
COc1ccc(C(=O)OCCCN(C)C2CN(Cc3cn(Cc4ccccc4C(F)(F)F)nn3)S(=O)(=O)C2)cc1OC (stereo not given),-3.1,-2.2,-2.1,-1.9,x
O=C(CCC(=O)c1cccs1)c1cccs1,12.4*,2.9,3.7,-0.2,3.7
CNc1ccccc1/C(O)=C(\C#N)C(=O)NCc1cccc2ccccc12,-0.7,0.0,-1.9,-1.2,x
NC(=O)CSc1nnc(-c2ccc(O)cc2)n1Cc1ccco1,0.5,0.1,-0.2,-1.0,9.2*
COC(=O)C1=C(C)N(Cc2ccc(C(F)(F)F)cc2)C(=NCC2CC2)NC1c1cccc(Cl)c1 (stereo not given),-1.0,-0.7,0.3,-1.2,x
CCc1ccc(NC(=O)c2ccc3nc(N)sc3c2)cc1,5.5,1.1,0.3,-0.6,1.0
CCOc1ccc(CCN2CN(CC)CNC2=S)cc1OCC,-1.1,0.2,-2.0,-0.5,4.9*
COc1cccc(C(=O)N[C@H](C(=O)N2CCC[C@H]2C(=O)NCc2ccccc2)C(C)C)c1,1.7,-1.5,0.9,-1.0,x
COc1ccc(C2C(C(C)=O)=C(O)C(=O)N2c2ccc(C)cc2)cc1 (stereo not given),4.0,0.8,-0.1,-0.4,4.5*
CCOc1ccccc1NC(=O)NNC(=O)CCn1nc(C)c([N+](=O)[O-])c1C,-0.1,1.1,-1.8,-1.0,x
COc1ccc(/C(O)=C2/C(=O)C(=O)N(c3ccccn3)C2c2ccc(OC)cc2)cc1 (stereo not given),-2.4,-0.2,1.8,-0.6,0.5
Cc1cnc(-c2nc3ccccc3n2C(C(=O)NC(C)(C)C)c2ccccc2)cn1 (stereo not given),-2.5,1.0,0.1,-1.1,x
COc1c(Cl)cc(-c2noc(C)c2C(=O)NCc2ccc3c(c2)OCO3)cc1Cl,1.2,-0.7,-1.3,-0.9,4.3*
Cc1ccccc1C=O,2.0,0.2,0.0,-1.5,1.3
O=C1C(NC(=O)N2c3ccccc3C=Cc3ccccc32)CCCCN1Cc1ccc(Cl)cc1 (stereo not given),-2.6,-1.1,-1.4,-1.8,x
Brc1ccc(N2O[C@H]3C=C[C@@H]2C3)nc1,0.4,0.5,4.6,0.1,x
C[C@H]1[C@H](N)CC[C@@]23CCCN2C(=O)CCC[C@@H]13,-1.5,x,-0.3,-1.6,x
Cc1ccc(NCc2nnc(SCC(N)=O)n2CC2CCCO2)c(C)c1 (stereo not given),2.4,-0.2,-0.9,-1.1,5.5*
Cc1ccc(-c2nc3ncccn3c2NC(=O)Nc2ccc(OC(F)(F)F)cc2)cc1,-0.6,-0.5,0.6,-1.1,x
Cn1c(C(=O)NCCc2c[nH]c3ccccc23)cc2sccc21,11.8*,1.6,5.9*,2.5*,-0.3
CCC(=O)Nc1ccc(C(=O)N/N=C/c2ccccc2[N+](=O)[O-])cc1,5.2,0.9,-1.1,-0.6,-0.8
Cn1c(=O)[nH]c(=O)c2c1nc(Br)n2C/C=N/NC(=O)c1ccccc1,5.8,0.8,0.4,-0.3,4.6*
COc1ccc(-c2c(NC(=O)c3ccco3)n(-c3ccccc3)nc(C)c2=O)cc1,-1.3,0.9,0.7,-1.5,4.8*
O=C(Nc1ccc2c(c1)OCCO2)c1cccc2nc3ccccc3nc12,3.3,-1.0,-1.9,-1.8,0.3
SMILES,hgDAF12 agonist,DAX1 inh-1,hcDAF-12 act,ssDAF-12 act,DAX1 inh-2
Cc1cc([N+](=O)[O-])nn1CCCC(=O)NC1CCCCC1,-0.4,0.0,-1.1,-1.7,8.3*
O=C(Nc1ccccc1)C1Cc2ccccc2CN1C(=O)c1ccco1 (stereo not given),12.7*,2.6,6.3*,1.0*,2.6
CCOc1cnc(C(=O)NNC(=O)C(Br)C(C)C)o1 (stereo not given),-0.6,-0.8,1.6,-1.4,7.8*
CCCCNC(=O)N1CCCC1C(=O)Nc1cccc(OC)c1 (stereo not given),-1.9,0.0,-1.8,-1.7,x
Cc1[nH]nc2c1C(c1cccc(C(F)(F)F)c1)N(Cc1ccccc1)C2=O (stereo not given),-2.9,-0.9,-1.2,-1.2,x
Cc1ccc(-c2nnc(SCC#CCOC(=O)c3cccs3)o2)cc1,3.2,0.1,0.6,-0.9,-0.8
O=C(OCC(=O)N1CCC(Cc2ccccc2)CC1)c1cc(Cl)ccc1O,2.1,3.9*,-0.1,-0.5,-1.4
CCOC(=O)N1CCC(Nc2c(-c3ccc(C)cc3)c(=O)c2=O)CC1,-2.3,-0.1,-0.5,3.5*,-1.4
C/C(=N/NC(=O)c1ccc(C(C)(C)C)cc1)c1cccnc1,1.8,0.3,0.5,-0.5,x
CN(Cc1ccccc1)C(=O)OCc1cn(Cc2ccc(F)c(F)c2)nn1,2.1,0.3,-0.4,-1.1,x
CCOC(=O)c1ccc2c(c1)nc(SC/C(O)=C(\C#N)c1nc3ccccc3[nH]1)n2CC,2.9,-0.1,4.7,1.6*,0.9
CCOc1ccc(-c2cn3ccccc3n2)cc1[N+](=O)[O-],11.5*,1.0,1.4,0.5,1.9
Clc1ccc(Nc2nnc(-c3ccc4c(c3)OCO4)o2)cc1,8.8,3.9*,3.4,-0.6,x
O=C(N/N=C/c1ccc(O)cc1)c1cc(C23CC4CC(CC(C4)C2)C3)[nH]n1,0.6,0.7,-1.2,1.0*,-1.2
COCC(C)n1c(COc2ccccc2F)nnc1SCC(=O)c1c(N)n(C)c(=O)n(C)c1=O (stereo not given),-2.1,0.1,-1.1,-2.2,0.8
C/C=C(/CCC1NCCc2c1[nH]c1ccccc21)[Si](C)(C)C (stereo not given),2.9,-0.2,3.9,1.3*,0.0
N#Cc1cc(Nc2c(N)nc[nH]c2=O)c([N+](=O)[O-])cc1C#N,2.7,-0.2,6.0*,0.1,-0.1
Cc1ccccc1CN1CCCCC(NC(=O)c2cccc(F)c2)C1=O (stereo not given),0.5,-2.2,-1.2,-1.6,x
CCCCc1cccc2[nH]cc(C)c12,2.2,-0.1,-0.5,-1.6,x
CCCOC(=O)Nc1cc(OC)ccc1[N+](=O)[O-],5.3,0.3,2.3,-0.5,4.7*
O=C(N1CCOCC1)N1CCN(S(=O)(=O)c2ccc(Cl)cc2)C1,-1.8,0.1,2.0,1.0*,0.9
c1ccc(-c2nc3c4ccccc4ccn3c2CN2CCCCC2)cc1,3.6,0.1,3.0,0.1,0.9
O=C(Nc1ccc2c(c1)OCCO2)c1ccccc1,x,x,x,x,-0.1
CCCCn1c(N)c(N(CC)C(=O)COc2ccc(C#N)cc2)c(=O)[nH]c1=O,-0.6,0.1,-0.4,1.3*,0.6
COc1ccccc1/C=N/NC(=O)c1ccc(NC(=O)c2ccccc2Br)cc1,3.1,-0.3,-3.1,-2.0,-0.5
